Measurements as given in PubChem BioAssay (EPA / NIEHS).
A structure can be active in one record and inactive in another. Calls of active or inactive are those of the source. The calls were made as follows: active = hit-call score of the fitted dose curve at least 0.9, where 1 is the maximum; inactive = score below 0.9.

Experiments:
[1] = read-out: Thrombomodulin, THBD (gene 7056); assay: BSK_CASM3C_Thrombomodulin: BioMAP Diversity Plus: CASM3C Assay for Thrombomodulin Biomarker Activity (AID 2283051); settings: primary human coronary artery smooth muscle cells; actives raise or lower the signal;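 also: thrombomodulin protein level measured by ELISA 24 h after dosing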
[2] = read-out: Tissue Factor, F3 (gene 2152); assay: BSK_CASM3C_TissueFactor: BioMAP Diversity Plus: CASM3C Assay for Tissue Factor Biomarker Activity (AID 2283052); settings: primary human coronary artery smooth muscle cells; actives raise or lower the signal;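 also: cell surface tissue factor protein level read by ELISA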
[3] = read-out: Interferon-gamma inducible Protein 10 (IP10), CXCL10 (gene 3627); assay: BSK_hDFCGF_IP10: BioMAP Diversity Plus: hDFCGF Assay for Interferon-gamma inducible Protein 10 (IP10) Biomarker Activity (AID 2283053); settings: primary human foreskin fibroblasts; actives raise or lower the signal
Outline: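 IP-10 levels, quantified by ELISA, are taken from human foreskin fibroblast cultures 24 h after chemical treatment, with DMSO serving as negative control and baseline for bidirectional analysis.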

[4] = read-out: Urokinase-type plasminogen activator receptor (uPAR), PLAUR (gene 5329); assay: BSK_CASM3C_uPAR: BioMAP Diversity Plus: CASM3C Assay for Urokinase-type plasminogen activator receptor (uPAR) Biomarker Activity (AID 2283054); settings: primary human coronary artery smooth muscle cells; actives raise or lower the signal;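 also: cell-surface uPAR protein level quantified by ELISA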
[5] = read-out: Vascular cell adhesion molecule 1 (VCAM1), VCAM1 (gene 7412); assay: BSK_CASM3C_VCAM1: BioMAP Diversity Plus: CASM3C Assay for Vascular cell adhesion molecule 1 (VCAM1) Biomarker Activity (AID 2283055); settings: primary human coronary artery smooth muscle cells; actives raise or lower the signal;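 also: VCAM-1 protein level quantified by ELISA on the cells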
[6] = read-out: Collagen III, COL3A1 (gene 1281); assay: BSK_hDFCGF_CollagenIII: BioMAP Diversity Plus: hDFCGF Assay for Collagen III Biomarker Activity (AID 2283056); settings: primary human foreskin fibroblasts; actives raise or lower the signal
Outline: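 Human foreskin fibroblast primary cultures sampled 24 h after dosing; Collagen III quantified by ELISA. Signal fitted bidirectionally against DMSO baseline.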

[7] = read-out: Epidermal growth factor receptor (EGFR), EGFR (gene 1956); assay: BSK_hDFCGF_EGFR: BioMAP Diversity Plus: hDFCGF Assay for Epidermal growth factor receptor (EGFR) Biomarker Activity (AID 2283057); settings: primary human foreskin fibroblasts; actives raise or lower the signal
Outline: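 Measured by ELISA: EGFR levels on primary human foreskin fibroblasts 24 h after chemical treatment, analysed relative to DMSO with bidirectional fitting.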

[8] = read-out: Interleukin-8 (IL8), CXCL8 (gene 3576); assay: BSK_hDFCGF_IL8: BioMAP Diversity Plus: hDFCGF Assay for Interleukin-8 (IL8) Biomarker Activity (AID 2283058); settings: primary human foreskin fibroblasts; actives raise or lower the signal
Outline: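 Primary human foreskin fibroblasts (hDFCGF system) dosed with chemical; IL-8 measured by ELISA 24 hours later. Bidirectional curve fitting relative to DMSO baseline; cytotoxicity tracked in parallel cultures by SRB total protein staining.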

[9] = BSK_hDFCGF_Proliferation: Cell Proliferation Assessment in the BioMAP Diversity Plus: hDFCGF Assay (AID 2283059); settings: primary human foreskin fibroblasts;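 also: curves fitted for both rise and fall of signal versus DMSO baseline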
Outline: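 Sub-confluent human foreskin fibroblast cultures receive test chemical […]. Relative cell number is quantified by sulforhodamine B staining (0.1%, after 10% TCA fixation) at 560 nm, with bidirectional fitting referenced to DMSO.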

[10] = read-out: Macrophage colony-stimulating factor (MCSF), CSF1 (gene 1435); assay: BSK_hDFCGF_MCSF: BioMAP Diversity Plus: hDFCGF Assay for Macrophage colony-stimulating factor (MCSF) Biomarker Activity (AID 2283060); settings: primary human foreskin fibroblasts; actives raise or lower the signal
Outline: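 Human foreskin fibroblast primary cultures; M-CSF measured by ELISA 24 hours after chemical dosing. Bidirectional fitting relative to DMSO, with overt cytotoxicity tracked by parallel SRB total-protein staining (0.1% SRB, 10% TCA fixation, 560 nm).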

[11] = BSK_hDFCGF_SRB: Viability Assessment in the BioMAP Diversity Plus: hDFCGF Assay (AID 2283061); settings: primary human foreskin fibroblasts;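 also: cells exposed to compound for 24 h before the read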
Outline: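 Human foreskin fibroblasts in 96-well plates were treated 24 h. Total protein was measured by 0.1% SRB staining after 10% TCA fixation, read at 560 nm. Data were fitted bidirectionally against DMSO.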

[12] = read-out: TIMP metallopeptidase inhibitor 1 (TIMP1), TIMP1 (gene 7076); assay: BSK_hDFCGF_TIMP1: BioMAP Diversity Plus: hDFCGF Assay for TIMP metallopeptidase inhibitor 1 (TIMP1) Biomarker Activity (AID 2283062); settings: primary human foreskin fibroblasts; actives raise or lower the signal
Outline: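 Human foreskin fibroblast primary cultures dosed for 24 h; secreted/surface TIMP-1 quantified by ELISA. Bidirectional curve fitting against DMSO baseline; cytotoxicity tracked in parallel cultures by SRB total-protein staining.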

[13] = read-out: Matrix Metallopeptidase 1 (MMP1), MMP1 (gene 4312); assay: BSK_hDFCGF_MMP1: BioMAP Diversity Plus: hDFCGF Assay for Matrix Metallopeptidase 1 (MMP1) Biomarker Activity (AID 2283064); settings: primary human foreskin fibroblasts; actives raise or lower the signal
Outline: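 Primary human foreskin fibroblasts in the hDFCGF system were dosed with test chemical, and MMP1 was measured by ELISA 24 h later. Values come from bidirectional curve fitting against the DMSO baseline.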

[14] = read-out: Vascular cell adhesion molecule 1 (VCAM1), VCAM1 (gene 7412); assay: BSK_hDFCGF_VCAM1: BioMAP Diversity Plus: hDFCGF Assay for Vascular cell adhesion molecule 1 (VCAM1) Biomarker Activity (AID 2283065); settings: primary human foreskin fibroblasts; actives raise or lower the signal;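 as to AC50: VCAM-1 protein level quantified by ELISA after 24 h chemical exposure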
Outline: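 Human foreskin fibroblast primary cells dosed with chemical, VCAM-1 measured by ELISA at 24 h. Bidirectional curve fitting relative to DMSO as negative control/baseline.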

[15] = read-out: Plasminogen activator inhibitor-1 (PAI1), SERPINE1 (gene 5054); assay: BSK_hDFCGF_PAI1: BioMAP Diversity Plus: hDFCGF Assay for Plasminogen activator inhibitor-1 (PAI1) Biomarker Activity (AID 2283066); settings: primary human foreskin fibroblasts; actives raise or lower the signal
Outline: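 PAI-1 levels, determined by ELISA, served as the endpoint in human foreskin fibroblast cultures exposed to compound for 24 h, with DMSO as baseline.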

[16] = read-out: Intercellular Adhesion Molecule 1 (ICAM1), ICAM1 (gene 3383); assay: BSK_KF3CT_ICAM1: BioMAP Diversity Plus: KF3CT Assay for Intercellular Adhesion Molecule 1 (ICAM1) Biomarker Activity (AID 2283067); settings: primary human keratinocytes with fibroblasts; actives raise or lower the signal
Outline: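 Human keratinocyte–foreskin fibroblast co-culture was treated for 24 h. Cell-surface ICAM-1 was quantified by ELISA, fitted bidirectionally relative to DMSO. Cytotoxicity was checked in parallel cultures by SRB total-protein staining.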

[17] = read-out: Interferon-gamma inducible Protein 10 (IP10), CXCL10 (gene 3627); assay: BSK_KF3CT_IP10: BioMAP Diversity Plus: KF3CT Assay for Interferon-gamma inducible Protein 10 (IP10) Biomarker Activity (AID 2283068); settings: primary human keratinocytes with fibroblasts; actives raise or lower the signal
Outline: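 ELISA read-out of IP-10 after 24 h chemical dosing of human skin primary co-culture (keratinocytes, foreskin fibroblasts). Gain or loss of signal relative to DMSO, bidirectional curve fit.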

[18] = BSK_KF3CT_SRB: Viability Assessment in the BioMAP Diversity Plus: KF3CT Assay (AID 2283069); settings: primary human keratinocytes with fibroblasts;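 also: total protein by sulforhodamine B staining as a cytotoxicity measure; read 24 h after compound addition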
Outline: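 Human primary keratinocyte plus foreskin fibroblast co-culture exposed to chemicals for 24 h. Total protein measured by 0.1% sulforhodamine B staining after 10% TCA fixation, read at 560 nm; bidirectional fitting versus DMSO baseline.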

[19] = read-out: Interleukin-1 alpha (IL1a), IL1A (gene 3552); assay: BSK_KF3CT_IL1a: BioMAP Diversity Plus: KF3CT Assay for Interleukin-1 alpha (IL1a) Biomarker Activity (AID 2283070); settings: primary human keratinocytes with fibroblasts; actives raise or lower the signal
Outline: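 Human keratinocyte plus foreskin fibroblast primary co-culture, sampled 24 h after chemical dosing. IL-1a measured by ELISA; responses fitted bidirectionally against DMSO baseline (negative control), so gain or loss of signal both count.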

Measured: AC50

CC(C)(C)C(O)/C(=C\c1ccc(Cl)cc1Cl)n1cncn1 (stereo unspecified)
inactive: [2] | [4] | [5] | [6] | [7] | [8] | [13] | [19]
active: [1] 15 µM | [3] 36.5 µM | [9] 29.8 µM | [10] 26.5 µM | [11] 20 µM | [12] 25.7 µM | [14] 31.6 µM | [15] 9.85 µM | [16] 34.4 µM | [17] 29.7 µM | [18] 20 µM

Oc1ccc(Cl)cc1Cc1ccccc1
inactive: [1] | [2] | [4] | [7]
active: [2] 31.3 µM [middle of 4 runs] | [4] 33.9 µM [middle of 6 runs] | [5] 33.2 µM [middle of 7 runs] | [7] 12.4 µM [middle of 4 runs] | [8] 31.3 µM [middle of 7 runs] | [9] 7.84 µM [middle of 7 runs] | [10] 14.7 µM [middle of 7 runs] | [14] 14.5 µM [middle of 7 runs] | [15] 24.5 µM [middle of 6 runs]

COP(=S)(OC)Oc1ccc([N+](=O)[O-])cc1
active: [3] 20.3 µM | [6] 16.6 µM | [10] 11.1 µM | [12] 5.75 µM | [15] 6.41 µM | [17] 9.18 µM
inactive: all other assays above
